Test results taken from the supplement of paper PMC3545927.
The list shows a part of the results. The true hit rate is not given.

Target: furin, P09958
Test: furin cleavage Z-score vs untreated control; higher = more cleavage, active = 3.5 or more, inactive = 1 or less, 8 variable residues between constant flanks
How it was run: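 The cleavage Z-score was derived for purified furin acting on 8-mer peptides held on magnetic beads and fused to a cDNA oligonucleotide. Digests lasted 7.5, 15 or 30 min at 1:10 enzyme:substrate in 50 mM HEPES pH 7.5 with CaCl2 and NaCl. Sequencing counts of released DNA, log-transformed against furin-free reactions, were lowess-adjusted and scaled by median absolute deviation.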

furin, P09958, sequence (P09958 whole entry): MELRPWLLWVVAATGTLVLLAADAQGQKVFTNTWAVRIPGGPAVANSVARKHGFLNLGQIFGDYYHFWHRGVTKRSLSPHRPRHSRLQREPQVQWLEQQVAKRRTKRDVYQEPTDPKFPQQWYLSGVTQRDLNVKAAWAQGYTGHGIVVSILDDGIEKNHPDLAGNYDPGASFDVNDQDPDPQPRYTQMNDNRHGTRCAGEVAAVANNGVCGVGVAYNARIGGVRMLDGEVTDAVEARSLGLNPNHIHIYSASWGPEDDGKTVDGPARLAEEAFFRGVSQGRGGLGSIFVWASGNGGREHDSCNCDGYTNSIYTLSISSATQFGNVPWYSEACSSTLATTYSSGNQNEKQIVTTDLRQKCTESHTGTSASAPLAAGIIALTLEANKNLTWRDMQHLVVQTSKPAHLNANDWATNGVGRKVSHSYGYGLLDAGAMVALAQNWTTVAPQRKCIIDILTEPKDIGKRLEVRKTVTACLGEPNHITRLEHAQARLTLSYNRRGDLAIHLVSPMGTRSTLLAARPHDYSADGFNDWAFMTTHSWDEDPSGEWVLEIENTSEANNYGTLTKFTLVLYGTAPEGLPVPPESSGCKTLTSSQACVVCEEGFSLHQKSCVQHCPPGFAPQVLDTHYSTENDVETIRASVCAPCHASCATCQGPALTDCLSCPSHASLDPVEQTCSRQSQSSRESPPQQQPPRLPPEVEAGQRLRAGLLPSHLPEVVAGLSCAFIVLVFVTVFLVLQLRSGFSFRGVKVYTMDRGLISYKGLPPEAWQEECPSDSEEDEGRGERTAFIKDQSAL

| Sequence | furin cleavage Z-score (7.5 min) | furin cleavage Z-score (15 min) | furin cleavage Z-score (30 min) |
| --- | --- | --- | --- |
| CATTPCEGSWAGNASASA [HC73] | 0.057 (inactive) | 0.658 (inactive) | 0.0884 (inactive) |
| CATGTYVYNHAGNASASA [HC633] | -0.127 (inactive) | -1.41 (inactive) | -0.282 (inactive) |
| CARRARDMSSAGNASASA [FS-1771] | 2.38 | 4.53 (active) | 4.22 (active) |
| CAADGMVSKGAGNASASA [HC668] | 0.272 (inactive) | 0.596 (inactive) | -0.245 (inactive) |
| CATLDRSKRNAGNASASA [FS-1494] | 10.9 (active) | 11.2 (active) | 9.22 (active) |
| CAFIGREKRSAGNASASA [FS-1323] | 12 (active) | 10.8 (active) | 9.06 (active) |
| CATLDREKRSAGNASASA [FS-98] | 9.65 (active) | 10.6 (active) | 9.73 (active) |
| CADPMLEKRSAGNASASA [FS-1517] | -0.771 (inactive) | -0.469 (inactive) | 0.309 (inactive) |
| CAGSQWEKRSAGNASASA [FS-1129] | 1.1 | -0.464 (inactive) | -0.295 (inactive) |
| CARQDRSKGTAGNASASA [FS-2225] | 0.0348 (inactive) | -0.0846 (inactive) | -0.182 (inactive) |
| CAMLSPEKRSAGNASASA [FS-178] | 0.073 (inactive) | -0.325 (inactive) | 0.835 (inactive) |
| CADQEREKRSAGNASASA [FS-1115] | 2.32 | 3.5 (active) | 5.3 (active) |
| CADMMMNWSPAGNASASA [HC321] | -1.68 (inactive) | -0.337 (inactive) | -0.211 (inactive) |
| CANRLIAFASAGNASASA [HC1119] | 0.982 (inactive) | 0.0869 (inactive) | 0.661 (inactive) |
| CAPYYKRYISAGNASASA [HC577] | -0.596 (inactive) | 1.03 | 0.43 (inactive) |
| CAEVPCHRCSAGNASASA [HC2400] | -0.164 (inactive) | 1.15 | 0.38 (inactive) |
| CAEGHRPRRPAGNASASA [FS-412] | -0.592 (inactive) | -1.65 (inactive) | -2.58 (inactive) |
| CAGDIRVRRLAGNASASA [FS-423] | 3.94 (active) | 5.14 (active) | 6.57 (active) |
| CAARHRPRRLAGNASASA [FS-1307] | 8.25 (active) | 10.2 (active) | 9.03 (active) |
| CAKRAAVRRLAGNASASA [FS-1134] | -0.242 (inactive) | -0.206 (inactive) | 1.42 |
| CAACIRKRRLAGNASASA [FS-1582] | 8.2 (active) | 8.28 (active) | 8.96 (active) |
| CAAEAAGRRLAGNASASA [HC1252] | -0.023 (inactive) | -0.0869 (inactive) | -1.21 (inactive) |

| Sequence | furin cleavage Z-score (7.5 min) | furin cleavage Z-score (15 min) | furin cleavage Z-score (30 min) |
| --- | --- | --- | --- |
| CANLSRNRRLAGNASASA [FS-697] | 2.54 | 6.24 (active) | 6.91 (active) |
| CAAWYLKGKWAGNASASA [HC548] | -0.848 (inactive) | -0.178 (inactive) | -0.813 (inactive) |
| CAHSAKSKFGAGNASASA [HC1418] | -0.464 (inactive) | -0.415 (inactive) | -0.702 (inactive) |
| CAVVCCSMSKAGNASASA [HC2094] | -0.242 (inactive) | -0.54 (inactive) | -1.3 (inactive) |
| CAHGAGTRTIAGNASASA [HC702] | 1.09 | 1.35 | -2.29 (inactive) |
| CAALSRPRRLAGNASASA [FS-749] | 2.43 | 5.44 (active) | 2.14 |
| CAEVPCHRPVAGNASASA [HC2410] | 0.723 (inactive) | -0.406 (inactive) | -0.356 (inactive) |
| CASSGRSFRSAGNASASA [FS-146] | 0.572 (inactive) | 0.748 (inactive) | 1.78 |
| CASSGCPERLAGNASASA [HC385] | -0.122 (inactive) | -0.598 (inactive) | 0.353 (inactive) |
| CASSGRPRRSAGNASASA [FS-507] | 10.4 (active) | 9.27 (active) | 7.66 (active) |
| CAKPQRPRRPAGNASASA [FS-1133] | -0.333 (inactive) | 0.223 (inactive) | 1.52 |
| CARSSRPRRSAGNASASA [FS-1163] | 10.4 (active) | 11 (active) | 6.76 (active) |
| CARSSRSGSSAGNASASA [FS-3096] | -0.25 (inactive) | -0.36 (inactive) | -1.33 (inactive) |
| CARESRPRRQAGNASASA [FS-1395] | 8.96 (active) | 9.39 (active) | 6.91 (active) |
| CAVDSRPRRSAGNASASA [FS-887] | 9.24 (active) | 9.17 (active) | 9.61 (active) |
| CAQAETAGARAGNASASA [HC828] | -0.329 (inactive) | 0.716 (inactive) | -1.08 (inactive) |
| CADTAACGDIAGNASASA [HC655] | 0.349 (inactive) | -0.867 (inactive) | 1 |
| CAQGWGPISYAGNASASA [HC394] | 1.47 | 0.693 (inactive) | 0.999 (inactive) |
| CASEPAPSGCAGNASASA [HC1345] | -2.17 (inactive) | 0.166 (inactive) | -1.95 (inactive) |
| CATTPCPGSWAGNASASA [HC80] | 0.174 (inactive) | -1.3 (inactive) | -1.39 (inactive) |
| CAEFTTPCSGAGNASASA [HC1967] | -0.433 (inactive) | -0.681 (inactive) | -0.377 (inactive) |
